According to PubChem BioAssay (NCATS):
Records with an inconclusive call do not appear. Active and inactive are the calls of the source. Calls follow the shape of the dose curve; as a rule, active = well fitted inhibition curve with a large enough effect; inconclusive = small, poorly fitted or top-dose-only effect; inactive = flat fitted curve, though single readings scatter.

What was measured:
Experiment in all cases: qHTS profiling for inhibitors of Plasmodium falciparum proliferation (AID 504749); also: nearly all actives have a fitted effect of over 60% in size
Details in all cases: P. falciparum in erythrocytes, SYBR Green DNA, 72 h; series mostly up to 28.7 µM
P93_24 = system: P93_24
Summary of the method: (§1)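 SYBR Green fluorescence of parasite DNA, read after lysis and overnight dark incubation, measured growth over 72 h in erythrocyte culture at 0.3% parasitemia and 2.5% hematocrit. Data normalised to DMSO and 0.29 uM artemisinin, with plate-drift correction.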

P94_40 = system: P94_40
Summary of the method: as §1

PAD = system: PAD
Summary of the method: as §1

PC15 = system: PC15
Summary of the method: as §1

PC26 = system: PC26
Summary of the method: as §1

PC49 = system: PC49
Summary of the method: as §1

SC27B = system: SC27B
Summary of the method: as §1

TAB109 = system: TAB109
Summary of the method: as §1

TAB113 = system: TAB113
Summary of the method: as §1

TAB165 = system: TAB165
Summary of the method: as §1

Measured: Potency

CCCCNC(=O)NS(=O)(=O)c1ccc(N)cc1
inactive: all assays above

Nc1ccc(S(=O)(=O)Nc2cnc3ccccc3n2)cc1
inactive: all assays above

Cl/C(=C\n1cncn1)c1ccc(Cl)cc1Cl
inactive: all assays above

C#C[C@]1(O)CC[C@H]2[C@@H]3CCC4=CC(=O)CC[C@@H]4[C@H]3CC[C@@]21CC
inactive: all assays above

Cc1nc(-c2ccc(Cl)cc2)oc1COC(C)(C)C(=O)O
inactive: all assays above

CCCCC(CC)COC(=O)c1ccc(N(C)C)cc1 (stereo not given)
inactive: all assays above

CC(C)Cn1cnc2c1c(=O)n(C)c(=O)n2C
inactive: all assays above

NS(=O)(=O)Cc1noc2ccccc12
inactive: all assays above

CC(=O)Nc1ccc(S(=O)(=O)Nc2ccc([N+](=O)[O-])cc2)cc1
inactive: all assays above

C#C[C@]1(O)CC[C@H]2[C@@H]3CCC4=Cc5oncc5C[C@]4(C)[C@H]3CC[C@@]21C
inactive: all assays above

COc1ccc(/C=N/NC(=O)c2ccncc2)cc1OC
inactive: all assays above

FC1(F)C(F)(F)C(F)(F)C2(F)C(F)(F)C(F)(F)C(F)(F)C(F)(F)C2(F)C1(F)F (stereo not given)
inactive: all assays above

CCOC(=O)c1ccc(N)cc1
inactive: all assays above

CCC1Nc2cc(Cl)c(S(N)(=O)=O)cc2S(=O)(=O)N1 (stereo not given)
inactive: all assays above

CCc1oc2ccccc2c1C(=O)c1cc(Br)c(O)c(Br)c1
inactive: all assays above

NC(=O)c1ccccc1O
inactive: all assays above

O=C(O)c1ccc(S(=O)(=O)N(Cl)Cl)cc1
inactive: all assays above

CC(=O)Nc1ccc(OCC(O)CNC(C)C)cc1 (stereo not given)
inactive: all assays above

CC(=O)Oc1ccc(C)cc1
inactive: all assays above

COc1cc(C(=O)N2CCCCCCC2)cc(OC)c1OC
inactive: all assays above

COc1cc(C)nc(-n2nc(C)cc2OC)n1
inactive: all assays above

Cc1ccc(S(=O)(=O)NC(=O)NC2CCCC2)cc1
inactive: all assays above

Cc1c[nH]c2ccccc12
inactive: all assays above

NC(=S)N/N=C/c1cccnc1
inactive: all assays above

COc1cc(C(=O)NCc2ccc(OCCN(C)C)cc2)cc(OC)c1OC
inactive: all assays above

CCC(CC)(CC(=O)Nc1cccc(/C=C/c2nc(C3CCC3)cs2)c1)C(=O)O
inactive: all assays above

O=C(NCCc1c[nH]c2ccccc12)c1cccnc1
inactive: all assays above

O=C(O)P(=O)(O)O
inactive: all assays above

CCOc1cc(OCC)c(C(=O)CCC(=O)O)cc1OCC
inactive: all assays above

CC(=O)OCC(=O)[C@H]1CC[C@H]2[C@@H]3CCC4=CC(=O)CC[C@]4(C)[C@H]3CC[C@]12C
inactive: all assays above

CCCCCCCC/C=C\CCCCCCCCN
inactive: all assays above

O=C(O)C(Cc1cc(I)c(O)c(I)c1)c1ccccc1 (stereo not given)
inactive: all assays above

CC(C)CCCC(C)N (stereo not given)
inactive: all assays above

COP(=O)(OC)OC(c1ccc(Cl)cc1)P(=O)(OC)OC (stereo not given)
inactive: all assays above

CC(=O)NC(=O)c1ccccc1O
inactive: all assays above

Nc1nc(N)c(-c2ccccc2)s1
inactive: all assays above

CCCN(CCC)S(=O)(=O)c1ccc(C(=O)O)cc1
inactive: all assays above

CCOc1ccccc1C(N)=O
inactive: all assays above

CCCCCCCCCCCCCCCC(=O)O
inactive: all assays above

Nc1nc(-c2ccccc2)c(Br)c(=O)[nH]1
inactive: all assays above

CCc1oc2ccccc2c1C(=O)c1cc(I)c(O)c(I)c1
inactive: all assays above

Cc1ccccc1OCC(O)CO (stereo not given)
inactive: all assays above

COc1ccccc1N1CCN(CCCCNC(=O)c2ccc(-c3ccc(C(C)=O)cc3)cc2)CC1
inactive: all assays above

CCOc1ccc(NC(C)=O)cc1
inactive: all assays above

O=C(Nc1ccc([N+](=O)[O-])cc1)Nc1ccc([N+](=O)[O-])cc1
inactive: all assays above
